# High-throughput results: PubChem, The Scripps Research Institute Molecular Screening Center
# Many of the other results were omitted from the sample, so hits are more common in it than they were.
# TTR transcr act: TTR transcription activators in neuroblastoma reporter cells, primary screen, cell-based, luminescence, SH-SY5Y, TTR promoter Gaussia luciferase; 100% = recombinant luciferase protein wells; activation, % at 16.7 µM; actives 1.3% (n = 92,000); AID 1117267, 2014;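 active = activation above the mean of all tested compounds plus 3 SD, cut at about 9.5% in these data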;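 note: cells exposed to compounds for one day before reading; 0% = median of all test compound wells on the plate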
# TTR inh HuH7: TTR promoter reporter inhibitors in hepatoma cells, counter-screen for TTR transcription activator project, cell-based, luminescence, HuH7 hepatoma; shares compounds with TTR transcr act; HuH7 TTR promoter-Gaussia luciferase reporter; inhibition, % at 16.7 µM; actives 4% (n = 1,100); AID 1117279, 2014;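 active = average inhibition above the solvent-only control wells' mean plus 3 SD, cut at about 15% in these data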;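 note: 0% = cells with DMSO only and 100% = cells with inhibitor control FD; inhibitors lower well luminescence so higher value means more inhibition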
# TTR act confirm: TTR transcription activators, retest, confirmation, cell-based, luminescence, SH-SY5Y, triplicate; AID 1117280, 2014; activation, % at 16.7 µM; 1,100 tested, under 10 active; shares compounds with TTR transcr act; SHSY5Y TTR promoter Gaussia luciferase; 100% = purified Lucia enzyme wells, no cells;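 active = mean activation above a set limit taken from the earlier primary screen, cut at about 11% in these data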;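 note: 0% = DMSO-treated cells and 100% = recombinant Lucia luciferase without cells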
# * hit, by the source's call.
SMILES,TTR transcr act,others
Cc1ccccc1CN1CCCCC(NC(=O)C(C)(C)C)C1=O (stereo not given),2,
C=CCN1C(=O)[C@H](CC(=O)NCCC(C)C)[C@@]2(C(=O)OCC)CCCC=C12,0,
Cc1ccn2cc(-c3ccc(Br)cc3)nc2c1,-3,
COC(=O)CC[C@@H](/C=C/C(=O)OC(C)(C)C)Sc1ccc(C(C)(C)C)cc1,4,
COC(CNC(=O)[C@H](Cc1c[nH]c2ccccc12)NC1(C(=O)NCc2ccccc2)CCCCC1)OC,-2,
COc1ccc(C2Nc3ccccc3C(=O)N2Cc2ccc(C)o2)cc1COc1c(C)cccc1C (stereo not given),0,
CCN(CC)S(=O)(=O)c1ccc(NS(=O)(=O)c2ccc(OC)c([N+](=O)[O-])c2)cc1,1,
CN(CCc1ccccc1)C(=O)c1ccc(NC(=O)Cc2ccc(NC(=O)C3CCCN(C(=O)C4CCCC4)C3)cc2)cc1 (stereo not given),-3,
CN(C)C(=O)c1ccc(Oc2ccc(C(=O)N(C)C)cc2)cc1,0,
O=C(NCCc1ccccc1)OCc1cn(Cc2ccc(F)cc2)nn1,-1,
O=C(NNC(=O)c1cc(F)c(F)cc1Cl)c1ccc(NS(=O)(=O)c2cccs2)cc1,1,
COC(=O)[C@]12C[C@H](CC(=O)NCCC(C)C)C(=O)N(CCc3ccc(OC)c(OC)c3)C1=C[C@H](COCc1ccccc1)O[C@@H]2C,0,
CCCCc1cc(=O)oc2cc(OCC(=O)NCCN3CCOCC3)c(Cl)cc12,11*,TTR inh HuH7=-25;TTR act confirm=2
COC(=O)[C@]12C[C@H](CC(=O)NCc3ccc(OC)c(OC)c3)C(=O)N(Cc3ccc(Cl)cc3Cl)C1=C[C@H](COCc1ccccc1)O[C@@H]2C,-1,
COc1ccc(NC(=O)CCCCCN2C(=O)[C@@H]3Cc4ccccc4CN3C2=O)cc1Cl,-2,
COc1ccc(CN(CC2CCC(C(=O)O)CC2)C(=S)Nc2ccc(C)c(Cl)c2)cc1 (stereo not given),0,
CC(C)CCN(C(=O)c1ccncc1)c1c(N)n(Cc2ccccc2)c(=O)[nH]c1=O,2,
COc1cccc(C2CC(c3cccs3)=NN2C(=S)Nc2ccccc2)c1OC (stereo not given),2,
Oc1ccccc1NCC(O)Cn1ccc2ccccc21 (stereo not given),11*,TTR inh HuH7=5;TTR act confirm=-1
C=CC[C@@H](CC(=O)N[C@H](CO)Cc1ccccc1)C(=O)N[C@@H](COC(=O)[C@@H](CC=C)Cc1ccc(F)cc1)Cc1ccccc1,4,
COC(=O)[C@]12C[C@H](CC(=O)NCc3cccs3)C(=O)N(Cc3cccc4ccccc34)C1=C[C@H](C(C)C)O[C@@H]2C1CC1,0,
CC(=O)c1cccc(N(CC(=O)Nc2ccccc2F)S(C)(=O)=O)c1,2,
CCC(C#Cc1ccccc1)NCc1ccc(OC)cc1OC (stereo not given),1,
O=C(NCc1ccccc1)c1cc2ccccc2oc1=O,0,
CC(C)C[C@H](NC1(C(=O)NC2CCCCC2)CCN(C(=O)OC(C)(C)C)CC1)C(=O)NCCc1c[nH]c2ccccc12,7,
SMILES,TTR transcr act,others
CCOc1ccc(C(NC(=O)/C=C/c2ccco2)c2ccc(OC)c(OC)c2)cc1 (stereo not given),0,
CCOC(=O)[C@]12CCCC=C1N(CCCOC)C(=O)[C@@H]2CC(=O)NCCCN1CCCC1=O,2,
CS(=O)(=O)c1ccc(Cl)c(NC(=O)C2CCN(S(=O)(=O)c3cccs3)CC2)c1,1,
CCCCCCCC(=O)NC1=NC(=O)C(C)(C)S1,13*,TTR inh HuH7=3;TTR act confirm=1
Cc1ccccc1CN1CCCCC(NC(=O)Nc2cccc([N+](=O)[O-])c2)C1=O (stereo not given),-4,
O=C(CN1C(=O)CSc2ccc(S(=O)(=O)N3CCCCC3)cc21)NCc1cccnc1,11*,TTR inh HuH7=-13;TTR act confirm=-1
CC(=O)c1ccn(S(=O)(=O)c2ccc(Cl)cc2)c1,2,
Cn1c(N)c(C(=O)c2cc(-c3ccccn3)nc3ccccc23)c(=O)[nH]c1=O,-1,
CCC(=O)Nc1cccc(-c2csc(-c3ccccc3)n2)c1,-1,
Cc1cc(CN2C(=O)c3ccccc3C2=O)on1,15*,TTR inh HuH7=-7;TTR act confirm=0
Cc1ccc2c(N)c(C#N)sc2n1,27*,
C[C@H]1[C@@H](OC(=O)NCc2cccc(Cl)c2)CC[C@@]23CCCN2C(=O)CCC[C@@H]13,1,
CCc1ccccc1-c1cc(C(C)=O)c2n(c1=O)CCC2,3,
COc1ccc(/C=N/n2c(C)nnc2C)c(OC)c1OC,10*,TTR inh HuH7=-6;TTR act confirm=0
Cc1cc(-c2ccccc2)[nH]c(=O)c1C#N,0,
CCOC(=O)CSc1nc(-c2ccncc2)ccc1C#N,24*,TTR inh HuH7=-1;TTR act confirm=-1
O=C1CN(C(=O)NCC(=O)N[C@@H](C(=O)O)c2ccccc2)c2ccccc2N1,1,
Clc1ccc(-c2cn(-c3ccc(Cl)cc3)c3[n+]2CCCCC3)cc1,-2,
Cc1cccc(OCCC(=O)Nc2nnc(C)s2)c1,17*,TTR inh HuH7=-16;TTR act confirm=1
COc1cccc(NC(=O)Nc2nccc(C)n2)c1,2,
Cc1ccccc1NC(=O)OC1CC2CC1[C@H]1CCCCN1[C@H]2Cc1ccccc1 (stereo not given in full),-2,
Cc1ccc(/C=N/NC(=O)Cc2cccs2)o1,0,
COc1cccc(CC2(CO)CCCN(Cc3cn[nH]c3-c3ccccc3)C2)c1 (stereo not given),10*,TTR inh HuH7=-18;TTR act confirm=2
O=S1(=O)CCOCCCN1Cc1ccccc1Br,-1,
CCCNc1nc2c(c(=O)n(C)c(=O)n2C)n1Cc1cccc(C)c1,2,
SMILES,TTR transcr act,others
CC(=O)c1sc(-c2ccc(F)cc2)cc1NS(=O)(=O)c1ccc(C)cc1,17*,TTR inh HuH7=-6;TTR act confirm=0
Cc1cc(C)cc([C@H]2C[C@]34CN(C(=O)OC(C)(C)C)S(=O)(=O)[C@H]3C[C@H]2O4)c1,4,
O=C(Nc1ccccc1C(F)(F)F)O[C@@H]1CC[C@@]23CCCN2C(=O)CCC[C@H]3C1,0,
O=C(CN1C(=O)NC(CCc2ccccc2)C1=O)N1CCCCCC1 (stereo not given),1,
Cn1c(CCc2ccccc2)nnc1SCC(=O)N1CCOCC1,1,
CCOCC(=O)NCc1ccc2c(c1)OCO2,12*,TTR inh HuH7=-13;TTR act confirm=0
CCOC(=O)N1CCN(C(=O)C[C@@H]2C[C@@]3(C(=O)OC)CC(C)(C)CC=C3N(Cc3ccc4c(c3)OCO4)C2=O)CC1,1,
O=C(NNC(=O)c1cc2ccccc2oc1=O)c1ccccc1,0,
O=C(CSc1nc2ccccc2o1)NCC1CCCO1 (stereo not given),0,
O=C(NCCc1c[nH]c2ccccc12)OCc1cn(Cc2cc(F)ccc2F)nn1,-1,
CC(=O)c1c(COC(=O)c2ccc(F)cc2)nc2ccccc2[n+]1[O-],-1,
O=C(NC1CCCCN(Cc2ccc(Cl)cc2)C1=O)c1ccc2ccccc2c1 (stereo not given),-1,
CC(C)NC(=S)NC(=O)/C=C/c1cccc2ccccc12,17*,TTR inh HuH7=-4;TTR act confirm=-1
Cc1ccc(N2C(=O)C3CCCN3C2=S)cc1 (stereo not given),0,
Cc1cc(C)c2c(N)c3cccc(C)c3nc2n1,12*,TTR inh HuH7=-4;TTR act confirm=3
Cc1ccccc1NCC(=O)N/N=C/c1c[nH]c2ccccc12,-2,
CCOc1ccc(CCNC(=O)c2cc3sccc3n2Cc2cccc(C)c2)cc1OCC,3,
COc1ccc(CCNC(=O)C2CCCN(S(C)(=O)=O)C2)cc1 (stereo not given),0,
